Our source for the Potency, activation and viability values is PubChem BioAssay (NCATS).

Values joined by “and” are separate entries in the source; they are usually repeats but may differ in a detail not shown here. Equal entries are not always repeated. Results filed as inconclusive are left out. Values without a mark were called inactive. Active and inactive are the calls of the source. The call rests on the fitted dose curve; in most records, active means well fitted curve in the direction sought with a large enough effect; inconclusive means small, poorly fitted or top-dose-only effect, or another doubt; inactive means no such curve, though single readings can be large; an effect the other way counts as inactive or inconclusive.

The target in test [1] is Cellular tumor antigen p53 (Homo sapiens) (UniProt P04637). The test is described as follows: Primary qHTS for small molecule compounds that upregulate eGFP-tagged delta133p53alpha (in N-terminal) cells. (AID 2060322). Further: nearly all actives have a fitted effect of over 75% in size. Further: potency means the concentration at half of the fitted maximal effect.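 On activation: cells pre-induced with doxycycline then dosed without doxycycline; series mostly up to about 56 µM; 0% = DMSO vehicle and 100% = reference activator.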 Particulars: NCI-H358 eGFP-delta133p53alpha fluorescence, 24 h; activation: hits give high values. In outline:
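NCI-H358 cells pre-induced 24 h with 10 ng/ml doxycycline for eGFP-delta133p53alpha, plated dox-free and exposed 24 h at 37C to titrated compounds. Fixed, Hoechst-stained; gated GFP peak intensity by laser scanning cytometry, normalized to DMSO (0%) and 57.5 uM 5-azacytidine (100%).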
For orientation: Quantitative high-throughput screening tests each substance at several concentrations.

Test [2] has as its target Aldehyde dehydrogenase, mitochondrial (Homo sapiens) (UniProt P05091). Briefly: qHTS for Inhibitors of the Aldehyde Dehydrogenase Family (ALDH2) Primary screen (AID 2061308).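 Further: plate controls were vehicle for no effect and reference inhibitor for full effect; nearly all actives have a fitted effect of over 55% in size.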
In test [3] the target is Retinaldehyde dehydrogenase 3 (Homo sapiens) (UniProt P47895). The test is described as follows: qHTS for Inhibitors of the Aldehyde Dehydrogenase Family (ALDH1A3) Primary screen (AID 2061315).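 Further: plate controls were DMSO vehicle for no effect and reference inhibitor for full effect.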
Test [4] in a line: BET inhibitor-based combinations targeting novel dependencies in MECOM-rearranged (r) AML: SET-2 cell line (AID 2202231). Further: nearly all actives have a fitted effect of over 35% in size. Further: potency means the concentration at half of the fitted maximal effect.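 On viability: plate controls were DMSO treated cells for no effect and wells without cells for full effect.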 The note with it: SET-2 AML cells viability, CellTiter-Glo luminescence, 48 h; viability: hits give low values, concentration not given here. A digest of the protocol: (§1)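 Readout: CellTiter-Glo luminescence. Exposure: 48 h, 11 concentrations, 500 cells/well. Metric: AUC and within-line Z-AUC after DMSO/empty-well normalization.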

Test [5] is described as follows: BET inhibitor-based combinations targeting novel dependencies in MECOM-rearranged (r) AML: OCI-AML3 cell line (AID 2202232). Further: nearly all actives have a fitted effect of over 35% in size. Further: potency means the concentration at half of the fitted maximal effect. The note with it: Potency: OCI-AML3 viability. A digest of the protocol: as §1
Test [6] can be described thus: BET inhibitor-based combinations targeting novel dependencies in MECOM-rearranged (r) AML: MV-4-11 cell line (AID 2202233). Further: nearly all actives have a fitted effect of over 45% in size. Further: potency means the concentration at half of the fitted maximal effect. A digest of the protocol: (§2)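 Seeding density was 500 cells/well, and drug exposure lasted 48 hr under standard culture conditions. Read-out used CellTiter-Glo reagent with a 15 min room-temperature incubation before luminescence measurement; AUC and Z-AUC summarize the normalized responses.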

The nature of test [7]: BET inhibitor-based combinations targeting novel dependencies in MECOM-rearranged (r) AML: HNT-34 cell line (AID 2202234). Further: nearly all actives have a fitted effect of over 35% in size. Further: potency means the concentration at half of the fitted maximal effect. In outline:
as §2

Test [8] is described as follows: BET inhibitor-based combinations targeting novel dependencies in MECOM-rearranged (r) AML: UCSD-AML1 cell line (AID 2202235). Further: nearly all actives have a fitted effect of over 40% in size. Further: potency means the concentration at half of the fitted maximal effect. In outline:
as §2

Test [9] is described as follows: BET inhibitor-based combinations targeting novel dependencies in MECOM-rearranged (r) AML: AML-191 cell line (AID 2202236; further: nearly all actives have a fitted effect of over 35% in size; further: potency means the concentration at half of the fitted maximal effect). A digest of the protocol:
as §1

Test [10] in a line: BET inhibitor-based combinations targeting novel dependencies in MECOM-rearranged (r) AML: AML-194 cell line (AID 2202237; further: nearly all actives have a fitted effect of over 40% in size; further: potency means the concentration at half of the fitted maximal effect). In outline:
as §1

Sequence of Cellular tumor antigen p53 (Homo sapiens) (P04637 whole entry, looked up): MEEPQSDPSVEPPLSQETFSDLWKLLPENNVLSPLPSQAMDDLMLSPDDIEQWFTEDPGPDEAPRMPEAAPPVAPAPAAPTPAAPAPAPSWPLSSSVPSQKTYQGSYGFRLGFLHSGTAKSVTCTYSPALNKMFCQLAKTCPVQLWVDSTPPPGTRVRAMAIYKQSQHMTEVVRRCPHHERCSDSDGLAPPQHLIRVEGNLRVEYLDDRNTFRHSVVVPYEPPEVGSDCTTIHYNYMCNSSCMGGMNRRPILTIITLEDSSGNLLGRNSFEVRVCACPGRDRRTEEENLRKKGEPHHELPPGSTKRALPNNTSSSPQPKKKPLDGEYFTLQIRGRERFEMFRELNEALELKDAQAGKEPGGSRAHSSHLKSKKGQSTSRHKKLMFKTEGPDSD

For `CN1CCC(CNc2ccc3ncc(-c4cccc(OC(F)(F)F)c4)n3n2)CC1`, the Potency was 26900 nM (active) in [1]; 11800 nM (active) in test [4]; 8330 nM (active) in test [5]; 166 nM (active) in test [6]; 5250 nM (active) in test [7]; 5900 nM (active) in [8]. Also, the Potency in test [9] was 5250 nM (active); in [10], 4170 nM (active). Also, the Potency entry in test [2] and in test [3] was “inactive” in each case.
Consider `CCCOc1ccc(CCc2nc3cc(-c4c(C)noc4C)ccc3n2CCN2CCOCC2)cc1`, for which the activation in test [1] was -35.8%. The Potency entry in test [2] and in test [3] was “inactive” throughout. For the same molecule, the Potency in [4] is 20900 nM (active); in [5], 16600 nM (active); in test [6], 18600 nM (active); in [7], 14800 nM (active).
For `Cc1[nH]c2ccc(F)cc2c1-c1nc2c3cccnc3c3ncccc3c2[nH]1`, the activation in [1] was -1%. The Potency entry in test [2] and in test [3] was “inactive” each time. In addition, the Potency is 2700 nM (active) in test [4]; 679 nM (active) in test [5]; 605 nM (active) in test [6]; 679 nM (active) in [7]; 679 nM (active) in test [8]; 539 nM (active) in test [9]. The Potency in test [10] is 762 nM (active).
As for `O=C(Nc1ccc(-c2ccnc(Nc3ccc(N4CCOCC4)cc3)n2)cc1)C1CCCN1` (stereo unspecified), the activation in test [1] is -5.36%. The Potency entry in test [2] and in test [3] was “inactive” throughout. Besides, the Potency is 9340 nM (active) in test [4]; 16600 nM (active) in [5]; 2350 nM (active) in test [6]; 5900 nM (active) in [7]; 1660 nM (active) in test [8].
With `O=C(c1ccc(Nc2nccc(-c3cc4ccccc4s3)n2)cc1)N1CCC(N2CCCC2)CC1`, in test [1], the activation is -33.3%. Further, the Potency result in test [2] and in test [3] was “inactive” throughout. For the same molecule, the Potency in test [4] was 6610 nM (active); in test [5], 18600 nM (active); in [6], 1860 nM (active); in test [7], 5250 nM (active); in [8], 3320 nM (active); in [9] it was 7420 nM (active).
On to `OCc1ccccc1O[C@@H]1O[C@H](CO)[C@@H](O)[C@H](O)[C@H]1O`, for which the activation in test [1] is 2.68%. Further, the Potency entry in test [2], in test [3], in test [5], in [6], in test [7] and in [8] was “inactive” in each case. In addition, the Potency result in [9] and in [10] was “inactive” throughout. In addition, in test [4], the viability is 115%.
Regarding `Cc1ccc(-c2ccc3ncc4c(c3n2)n(C2CCN(C(=O)[C@H](C)O)CC2)c(=O)n4C)cn1`, the Potency in test [1] is 12000 nM (active); in [4] it was 166 nM (active); in test [5] it was 296 nM (active); in test [6], 209 nM (active); in [7], 263 nM (active); in test [8], 93.4 nM (active). In addition, the Potency was 166 nM (active) in test [9] and 417 nM (active) in test [10]. For the same molecule, the Potency entry in test [2] and in [3] was “inactive” in each case.
Consider `Cc1cnc(-c2cc(N3CCN(C(=O)CCS(C)(=O)=O)CC3)ncc2Cl)c(C)c1`, for which the activation in test [1] was 20.4% and -10.5%. For the same molecule, the Potency result in [2], in test [3], in test [5], in [6], in test [7] and in test [8] was “inactive” in each case. Besides, the Potency result in [9] and in test [10] was “inactive” each time. For the same molecule, the viability in test [4] was 112%.
With `CO[C@@H](C)Cn1c(=O)n(C)c2cnc3ccc(-c4cncc(C(C)(C)O)c4)cc3c21`, the activation in test [1] was -10.7%. In addition, the Potency entry in test [2] and in test [3] was “inactive” in each case. Further, the Potency is 934 nM (active) in [4]; 1180 nM (active) in test [5]; 332 nM (active) in [6]; 372 nM (active) in [7]; 263 nM (active) in test [8]; 235 nM (active) in test [9].
Regarding `COc1ccc(Cc2ccc(NC(N)=O)cc2)cc1-c1cccc(Cl)c1`, the activation in [1] is 2.49%. In addition, the Potency entry in test [2], in test [3], in [5], in test [6], in [7] and in [8] was “inactive” each time. Further, the viability in test [4] was 103%.
For the molecule `C1Cc2[nH]nc(-c3nn[nH]n3)c2C1`, the activation in [1] is 0.623% and -10.5%. Further, the Potency result in test [2], in test [3], in [5], in test [6], in test [7] and in test [8] was “inactive” throughout. The Potency result in [9] and in test [10] was “inactive” each time. In test [4], the viability is 120%.
Consider `O=C(NCc1cccc(O)c1)Nc1nc(-c2ccncc2)cs1`, for which the activation in test [1] was 6.25%. Further, the Potency entry in [2] and in test [3] was “inactive” throughout. Besides, the viability in test [4] is 92.2%. Further, the Potency in [5] is 14800 nM (active).
On to `CC1=C(C(=O)Nc2cc3cn[nH]c3cc2F)C(c2ccc(C(F)(F)F)cc2)CC(=O)N1` (stereo unspecified), for which, in [1], the activation was -14.3% and -24.1%. For the same molecule, the Potency result in test [2] and in test [3] was “inactive” in each case. The viability in [4] is 110%. Moreover, the Potency in test [5] was 2950 nM (active).
On to `Nc1cc(C(F)(F)F)c(-c2cc(N3CCOCC3)nc(N3CCOCC3)n2)cn1`, for which the Potency is 1690 nM (active) in [1]; 4170 nM (active) in [4]; 1860 nM (active) in test [5]; 2350 nM (active) in [6]; 1660 nM (active) in test [7]; 1180 nM (active) in test [8]. Besides, the Potency is 2090 nM (active) in test [9] and 1860 nM (active) in [10]. Further, the Potency entry in [2] and in test [3] was “inactive” throughout.
Consider `COc1cc2nc(-c3cc(F)ccc3O)nc(N[C@@H]3CNC[C@H]3C(C)(C)O)c2cc1OC`, for which the Potency in test [1] is 21300 nM (active); in test [4] it was 6610 nM (active); in test [5], 7420 nM (active); in [6] it was 6.6 nM (active); in [7] it was 4680 nM (active); in test [8], 4170 nM (active). In addition, the Potency is 5250 nM (active) in test [9] and 6610 nM (active) in [10]. The Potency entry in [2] and in test [3] was “inactive” each time.
Consider `CCCCCCCCCC(=O)N[C@@H](Cc1c[nH]c2ccccc12)C(=O)N[C@H](CC(N)=O)C(=O)N[C@@H](CC(=O)O)C(=O)N[C@@H]1C(=O)NCC(=O)N[C@@H](CCCN)C(=O)N[C@@H](CC(=O)O)C(=O)N[C@H](C)C(=O)N[C@@H](CC(=O)O)C(=O)NCC(=O)N[C@H](CO)C(=O)N[C@@H]([C@@H](C)CC(=O)O)C(=O)N[C@@H](CC(=O)c2ccccc2N)C(=O)O[C@@H]1C`, for which the activation in test [1] is -9.73% and 21%. For the same molecule, the Potency result in test [2], in test [3], in test [5], in test [6], in [7] and in [8] was “inactive” throughout. Further, the Potency entry in test [9] and in test [10] was “inactive” throughout. Also, the viability in test [4] is 107%.

The term viability denotes a read-out of living cells in per cent, often relative to untreated cells.
